Source: PubChem (National Center for Advancing Translational Sciences (NCATS))
Rows were chosen to be rich in hits. Some 10% of all compounds tested hit in one or more screens of this group.
FLuc inh: Firefly luciferase inhibition profiling of diverse chemical library using quantitative high-throughput screening | actives 2.5% (n = 76,000) | Potency, µM (top dose mostly 115 µM), most hits filed as inhibitors | purified P. pyralis luciferase, luminescence, biochemical; note: nearly all actives have a fitted effect of over 65% in size
Target sequence (P08659 whole entry, looked up): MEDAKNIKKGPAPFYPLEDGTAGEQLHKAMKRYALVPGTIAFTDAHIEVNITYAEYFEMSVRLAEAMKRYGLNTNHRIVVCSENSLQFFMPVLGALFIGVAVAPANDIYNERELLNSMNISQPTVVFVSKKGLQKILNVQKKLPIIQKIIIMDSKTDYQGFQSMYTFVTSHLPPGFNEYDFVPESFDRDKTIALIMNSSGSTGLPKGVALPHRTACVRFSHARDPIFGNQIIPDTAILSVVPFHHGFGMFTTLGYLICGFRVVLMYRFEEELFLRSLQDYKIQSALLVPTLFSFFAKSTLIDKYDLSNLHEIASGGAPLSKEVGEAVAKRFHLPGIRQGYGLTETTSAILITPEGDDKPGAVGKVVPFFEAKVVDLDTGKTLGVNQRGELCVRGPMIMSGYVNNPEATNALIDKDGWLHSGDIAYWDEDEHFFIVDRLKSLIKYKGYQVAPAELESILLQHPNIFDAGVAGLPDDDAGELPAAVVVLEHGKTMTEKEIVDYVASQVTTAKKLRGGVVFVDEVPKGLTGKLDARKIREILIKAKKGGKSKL
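Purified P. pyralis luciferase (10nM final) in 50mM Tris acetate pH 7.5, 10mM Mg acetate, 0.01% Tween-20, 0.05% BSA with 10uM D-luciferin and 10uM ATP. Compounds titrated qHTS. Luminescence imaged on CCD.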
NPR1 antag: Natriuretic polypeptide receptor (hNpr1) antagonism - Primary qHTS; Atrial natriuretic peptide receptor 1 (Homo sapiens), P16066; HEK293 hNpr1 GloSensor cGMP, ANP-stimulated luminescence; Potency, µM (top dose mostly 46.3 µM), without a hit: top-dose activity change, negative = inhibition, usual class: inhibitors; actives 1.6% (n = 76,000); AID 1347048, 2019; calls by dose curve; note: nearly all actives have a fitted effect of over 60% in size
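HEK293 cells stably expressing human Npr1 and cGMP GloSensor pGS-40F, loaded 2 h with 2% GloSensor reagent, given compound 30 min at room temperature. Luminescence read before and 20 min after 0.1 nM hNppA.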
GPT2 inh: Primary qHTS assay for inhibitors of Glutamate pyruvate transaminase 2 (GPT2) | Alanine aminotransferase 2 (Homo sapiens), Q8TD30 | Recombinant GPT2, coupled pyruvate oxidase/HRP Amplex Red fluorescence | Potency, µM (top dose mostly 57.7 µM), for the others: top-dose activity change, negative = inhibition, usual class: inhibitors | actives 0.25% (n = 100,000) | AID 1671188, 2021; note: nearly all actives have a fitted effect of over 60% in size
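Inhibition is scored from Amplex Red fluorescence generated when pyruvate oxidase and HRP act on pyruvate released by GPT2. Reactions contain 10ng/uL enzyme, 250uM a-KG and 2mM L-alanine and run 30 min at room temperature.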
NIH3T3 tox: Cytotoxic Profiling in NIH 3T3 Cell Line of Diverse Libraries Using Quantitative High-Throughput Screening | NIH 3T3 viability, CellTiter-Glo ATP luminescence, 48-72 h | Potency, µM (highest dose often 96.7 µM), for the others: at the highest dose activity change, negative = cytotoxicity, actives largely listed as inhibitors | actives 4.3% (n = 94,000); note: nearly all actives have a fitted effect of over 55% in size
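First NIH 3T3 cells are plated at 400 cells/well; next compound is pinned in; then plates incubate 48 or 72 hr at 37 °C; finally CellTiter-Glo is added and luminescence read after 10 min.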
HEK293 tox: Cytotoxic Profiling in HEK 293 Cell Line of Diverse Libraries Using Quantitative High-Throughput Screening; actives 6.6% (n = 94,000); HEK 293 viability, ATP luminescence (CellTiter-Glo), 48-72 h; Potency, µM (series often up to 115 µM), inactives show at the highest dose activity change, negative = cytotoxicity, actives largely listed as inhibitors; note: nearly all actives have a fitted effect of over 60% in size
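Cytotoxicity was scored by loss of ATP-coupled luminescence (CellTiter-Glo) in HEK 293 cells. Compound treatment ran 48 or 72 hr at 37 degree Celsius, 5% CO2, 95% humidity.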
Numbers without * were called inactive; i = inactive; u = inconclusive; x = no result shown; ! = not confirmed by another sample; [ ] = dose if it differs, or a comment. Unless noted, calls come from the whole dose curve; as a rule, active = well fitted curve in the direction sought with a large enough effect; inconclusive = small, poorly fitted or top-dose-only effect, or another doubt; inactive = no such curve, though single readings can be large; an effect the other way counts as inactive or inconclusive. % is set by controls: 0 for no effect and ±100 for the full control effect; potency is the fitted concentration of half-maximal effect.

SMILES	FLuc inh	NPR1 antag	GPT2 inh	NIH3T3 tox	HEK293 tox
Cn1cc(-c2cnc3[nH]cc(CC(=O)NCc4cccc(F)c4)c3c2)cn1	i	-1.5%[70.6 µM]	-7.5%[88.5 µM]	25.1µM*	u
O=C(c1ccc(OC(F)(F)F)cc1)N1CC2CC(C1)[C@H]1CCCC(=O)N1C2 (some centres undefined)	i	4.0%	u	i	10.6%
CCc1nc2c(c(-c3ccc(O)cc3)n1)CCN(Cc1ccccc1OC)CC2	i	3.0%	-15.2%	u	u
CCc1ccc(CN2C(=O)C3(CCOCC3)CC2c2nnnn2CCOC)cc1 (centres undefined)	i	1.7%	i	2.5%	i
CCNC(=O)N1CCC(Cc2ncc(C)n2C(C)C)C1 (centres undefined)	i	-2.1%	0.2%	-2.2%	i
CN[C@@H]1[C@H](O)[C@H](CO)O[C@@H]1CNC1CCCCC1	i	0.5%[70.6 µM]	-0.5%[88.5 µM]	1.2%[174 µM]	3.9%[172 µM]
O=C(c1ccccn1)N1CCC(Cc2nncn2-c2ccccc2)CC1	i	-10.9%	-13.0%	-12.4%	-7.8%
CCOc1ccc(NC(=O)c2ccc(Cn3ccn4nc5c(c4c3=O)CCCC5)cc2)cc1	i	-16.1%	i	-24.8%	u
CC(C)Cc1cnc(-c2ccccc2)[nH]1	x	x	-0.3%[88.5 µM]	u	100µM*
O=C(Nc1ccc2c(N3CCCCC3)ncnc2c1)c1ccc(F)cc1F	u	2.9%	-5.4%	22.4µM*	15.8µM*
O=C(NCCc1ccccc1)C1CCCCN1Cc1ccc(-c2ccsc2)cc1 (centres undefined)	x	x	2.8%	u	28.2µM*
COc1ccc(CN2CCOc3nc(-c4cccc(NC(C)=O)c4)ncc3C2=O)cc1	i	-19.9%[70.6 µM]	-1.0%[88.5 µM]	u	100µM*
CC(C)(C)C(=O)N1CCC[C@@H]1C(=O)N1CCC(N2CCOC2=O)CC1	x	x	i	-1.9%[138 µM]	4.8%[172 µM]
CN1c2cccnc2CN(C(=O)Nc2cccc(C(F)(F)F)c2)CC[C@H]1CO	i	4.5%[70.6 µM]	-8.8%[88.5 µM]	u	u
O=C1NCCCc2[nH]c(-c3cnn(-c4cccc(F)c4)c3)nc21	22.4µM*	-20.7%	i	-23.5%	u
O=[S+]1([O-])NC2(CCN(Cc3ccc(C(F)(F)F)cc3)C2)CNc2ccccc21 (centres undefined)	i	u	i	u	44.7µM*
CN1CCC(OC2CCN(C(=O)CCCc3ccccc3)CC2)CC1	28.2µM*	-5.6%	0.6%	-23.0%	-8.5%
COCCCNC(=O)c1ccc2oc(-c3ccnc(Cl)c3)nc2c1	x	x	-4.4%	u	u
CNC(=O)CCn1ncc2cc(OCc3ccccc3-c3cccc(C)c3)ccc21	44.7µM*	-26.4%[70.6 µM]	u	89.1µM*	100µM*
CCC1C(=O)NCCN1Cc1cn(-c2cccc(F)c2)nc1-c1ccc(C)o1 (centres undefined)	28.2µM*	-7.3%	-17.2%	u	u
COc1ccc(Nc2ccnc(N3CCCC(C(=O)NCc4ccccc4)C3)n2)cc1 (centres undefined)	x	x	i	35.5µM*	39.8µM*
CCCC(O)CN1CCC(=O)N(Cc2ccccc2)Cc2cc(F)ccc21 (centres undefined)	x	x	x	u	79.4µM*
CC(C)Cc1ccc(S(=O)(=O)N(C)CC2CCOC2)cc1 (centres undefined)	i	u	u	-22.4%	u
Cc1ccncc1C(=O)N1CCN(C(=O)N2CC3CC(C2)[C@H]2CCCC(=O)N2C3)CC1 (some centres undefined)	i	0.4%	-3.7%	i	-13.3%
O=C1[C@H]2CC[C@H](CN(Cc3cccc(N4CCOCC4)c3)C2)N1CC1CCC1	i	-6.5%	i	-22.2%	u
SMILES	FLuc inh	NPR1 antag	GPT2 inh	NIH3T3 tox	HEK293 tox
CNC(=O)[C@H]1CN(C(=O)CCc2ccccc2)[C@]2(C)C(=O)N(CCO)c3ccccc3[C@H]12	x	x	1.8%[27.3 µM]	u	u
Cc1ccc(-n2nc(C)c([C@@H]3C=C[C@@H](NC(=O)NC4CCCCC4)C3)c2C)cc1Cl	8.91µM*	-19.7%[70.6 µM]	-9.6%[88.5 µM]	u	u
O=C(NCC1CC1)c1ccc2nc(-c3ccncc3)oc2c1	x	x	i	-7.9%	2.3%
COc1cccc(C(=O)Nc2ccc3ncnc(N4CCCCC4)c3c2)c1	i	-21.7%	i	u	u
COc1cc(F)ccc1-c1cc(-c2c(C)noc2C)c2cncn2c1	i	1.9%[70.6 µM]	-8.2%[88.5 µM]	u	63.1µM*
COc1cccc(-c2ccc3c(n2)CN(Cc2ccc(F)cc2)C(=O)CO3)c1	i	u	i	u	89.1µM*
Cc1cccc(-n2nc(C)c(CCC(=O)N(C)C(C)C)c2Oc2ccc(F)cc2F)c1	i	u	i	39.8µM*	u
Cc1cc(Nc2ncc3c(n2)N(C)C(=O)N(c2cc(NC(=O)c4cccc(C(F)(F)F)c4)ccc2C)C3)n(C)n1	x	x	i	x	x
O=C([C@@H]1C[C@H](Oc2ccccc2)CN1C(=O)c1cccnc1)N1CCCC1	i	2.7%	u	4.0%	-3.5%
CC(C)n1cnnc1CC1CCCNC1 (centres undefined)	i	0.8%	i	-3.8%	0.2%
COc1ccccc1Nc1ccnc(N2CCN(C(=O)c3ccc(F)cc3)CC2)n1	x	x	1.3%	22.4µM*	50.1µM*
CCOC(=O)c1cccc(NC(=O)c2cnc(-c3ccc(C)cc3)nc2-c2ccncc2)c1	i	-15.0%	-16.8%	-16.2%	u
Cc1ccc(-c2cc(N3CCCN(C(=O)c4ccsc4)CC3)n[nH]2)cc1C	i	0.9%	-18.5%	u	u
CC(=O)Nc1ccc(NC(=O)c2cc3n(n2)CC(c2ccc(Br)cc2)OC3)cc1 (centres undefined)	u	u	-2.6%	u	u
COc1ccc(-c2ccc3ncc(Nc4cccc(O)c4)n3n2)cc1OC	i	-12.8%[70.6 µM]	-7.6%[88.5 µM]	u	63.1µM*
O=C(C1CCN(c2nc3ncccc3o2)CC1)N1CCC(Cc2ccccc2)CC1	x	x	i	u	u
CCc1cnc(N2CCC(c3nc(COc4ccc(-n5cnnn5)cc4)cs3)CC2)nc1	x	x	i	x	x
Cc1cc(Cl)ccc1NC(=O)C1CCN(C(=O)c2ncn3c2COC(c2ccc(F)cc2)C3)CC1 (centres undefined)	u	-20.0%	i	-7.3%	u
Clc1ccc2nc(N3CCC(NC4CCSC4)CC3)sc2c1 (centres undefined)	35.5µM*	11.2µM*	u	-32.3%	u
Cc1csc(NC(=O)C2(C)COCc3cnc(Nc4ccccc4)nc32)n1 (centres undefined)	i	-11.6%[70.6 µM]	-5.5%[88.5 µM]	u	79.4µM*
COc1cc(F)ccc1-c1cc(-c2cn[nH]c2)c2cncn2c1	i	-10.6%[70.6 µM]	-3.3%[88.5 µM]	31.6µM*	u
